63 compounds from PubChem BioAssay AID504329 (Southern Research Specialized Biocontainment Screening …, 2011) can be followed below.

The whole screen tested about 340,000 compounds, of which about 1,000 (0.29%) were called active. The list is a sample of the results. Entries with a potency or affinity are not part of this list. Values without a mark were called inactive. Cut-off read from the data, not from the text of the source: inconclusive = inhibition above about 27% without an active follow-up result; inactive = below that.

The experiment can be described thus: NS1A inhibition, H1N1 influenza, cell based functional assay (AID 504329). To be noted: percent inhibition, at 12.5 µM, stronger effect = higher value.
With `CC(C)CC(OC(=O)c1cccs1)C(=O)NCC1CCCO1` (stereo not drawn), the inhibition is 11.2%.

Regarding `COc1ccccc1N1CCN(C(=O)c2ccc(S(=O)(=O)N3CCCC3)cc2)CC1`, the inhibition is 4.29%.

For the compound `COc1ccc(NC(=O)COC(=O)CCc2ccc(S(=O)(=O)N3CCOCC3)cc2)cc1Cl`, the inhibition was -1.5%.

On to `CCOC(=O)c1sc2nc(N3CCOCC3)c3c(c2c1N)CCC3`, for which the inhibition was 8.09%.

Turning to `Cc1ccc(CNC(=O)Cn2nnc3ccccc3c2=O)cc1`, the inhibition was -3.7%.

Take `COC(=O)c1ccc(NC(=S)NC2CC(C)(C)NC(C)(C)C2)cc1`: the inhibition was -11.7%.

`CCOC(=O)C1(CCCc2ccccc2)CCN(C(=O)c2cnn(CC)c2)CC1`: the inhibition was 0.777%.

For the compound `O=C(NC(=S)Nc1ccc(F)c([N+](=O)[O-])c1)c1ccccc1F`, the inhibition was 6.76%.

Turning to `COc1cc(/C=C/C(=O)OCC(=O)NCCN2C(=O)CSC2=O)ccc1OCC#N`, the inhibition is 1.99%.

With `CC(C)CN(C(=O)CCC(=O)OCc1ccc(Cl)cc1Cl)c1c(N)n(CC(C)C)c(=O)[nH]c1=O`, the inhibition is -1.56%.

Consider `CCN(CC)c1ccc(N=Nc2nn(C)c(C)c2[N+](=O)[O-])cc1`, for which the inhibition is 9.15%.

On to `CCN(Cc1ccccc1)c1ccc(/C=N/NS(=O)(=O)c2ccc(C)c([N+](=O)[O-])c2)cc1`, for which the inhibition is -1.19%.

For `Cn1c2c(c(=O)n(C)c1=O)C(c1ccc(F)cc1)C(C#N)=C(N)O2` (stereo not drawn), the inhibition was -0.36%.

For the compound `Cc1cccc(/C=N/NC(=O)c2ccc(NC(=O)c3ccccc3C)cc2)n1`, the inhibition was -6.91%.

Turning to `CCNC(=O)C(=O)N1CCC2(CC1)OCCN2S(=O)(=O)c1ccc(C)cc1`, the inhibition was 5.17%.

As to `CCC(/C=C1\Sc2ccc(OC)cc2N1CC)=C\c1sc2ccc(OC)cc2[n+]1CCCS(=O)(=O)[O-]`, the inhibition was -0.43%.

On to `CCC(=O)/C=C1\Sc2ccc(OC)cc2N1CCO`, for which the inhibition was 7.02%.

Consider `O=C(COC(=O)/C=C/c1ccccc1[N+](=O)[O-])NC1CC1`, for which the inhibition is 0.04%.

Turning to `CCN(CC)Cc1ccccn1`, the inhibition was 0.25%.

With `OCCN(Cc1ccccc1)Cc1ncccc1O`, the inhibition is -15.6%.

In the case of `CCn1c(SCC(=O)NC(C)c2ccccc2)nc2ccccc21` (stereo not drawn), the inhibition was 6.4%.

As for `COc1ccc(C(C)(C)C)cc1NC(=O)COC(=O)CSCc1c(C)noc1C`, the inhibition is 12.6%.

With `COC(=O)C1=C(C(=O)OC)SC(=C2C(=S)C(C)(C)N(C(=O)C(C)C)c3ccccc32)S1`, the inhibition was 26.5%.

For the compound `COC(=O)C1=C(C(=O)OC)SC(=C2C(=S)C(C)(C)N(C(=O)CC(C)C)c3ccccc32)S1`, the inhibition is 18.9%.

Take `CC(=O)C1=C(C)N(Cc2ccccc2)C(=O)N[C@H]1c1cccc(F)c1`: the inhibition is -6.27%.

Take `CC(C)=C(NC(=O)c1ccccc1)C(=O)Nc1ccc(C(=O)O)cc1`: the inhibition is -12.3%.

Turning to `O=C1C=C(O)c2cccc(O)c2C1=O`, the inhibition was 3.19%.

Turning to `O=C1C(=O)c2c(ccc3ccccc23)-c2ccccc21`, the inhibition was 0.1%.

As to `CC(=O)c1ccc(S(=O)(=O)N(CCCO)Cc2cc3cc4c(cc3[nH]c2=O)OCCO4)cc1`, the inhibition was -6.83%.

`COCCNC(=S)Nc1ccc2nc(N3CCN(C)CC3)cc(C)c2c1`: the inhibition was 8.16%.

For `O=C(CNS(=O)(=O)c1ccccc1)Nc1ccccc1Br`, the inhibition was -10.4%.

For `Cc1c(NC(=S)N/N=C/c2ccc(O)cc2)c(=O)n(-c2ccccc2)n1C`, the inhibition is -9.33%.

As to `Cc1c(NC(=S)N/N=C/C=C/c2ccc([N+](=O)[O-])cc2)c(=O)n(-c2ccccc2)n1C`, the inhibition was 1.25%.

Regarding `Cc1c(NC(=S)N/N=C/c2cc([N+](=O)[O-])ccc2O)c(=O)n(-c2ccccc2)n1C`, the inhibition is 2.17%.

With `Cc1c(NC(=S)N/N=C/c2ccc(Br)cc2)c(=O)n(-c2ccccc2)n1C`, the inhibition was 0.4%.

On to `CCCOc1ccc(/C=N/NC(=O)CSCc2ccc([N+](=O)[O-])cc2)cc1OCC`, for which the inhibition is -9.68%.

As for `CC(C)CN(C(=O)C1CCCO1)C1CCS(=O)(=O)C1` (stereo not drawn), the inhibition was -6.34%.

For the compound `O=C(Oc1coc(CSc2ncccn2)cc1=O)c1cccs1`, the inhibition was -4.51%.

Turning to `COC(=O)C1=C(CSc2nccn2C)NC(=O)NC1c1cc(C)ccc1C` (stereo not drawn), the inhibition is 1.93%.

As for `Cc1c(OC(C)C(=O)NCc2ccccn2)ccc2c3c(c(=O)oc12)CCCC3` (stereo not drawn), the inhibition was -4.86%.

For `C=CCOc1ccc(/C=N/NC(=O)CC(=O)NC2CCCCC2)cc1`, the inhibition was 6.03%.

Take `CC1(C(=O)Nc2nc3ccc(S(C)(=O)=O)cc3s2)CC1(Cl)Cl` (stereo not drawn): the inhibition is 5.4%.

For `O=C(O)c1cccc(NN=C2c3ccccc3-c3ccccc32)c1`, the inhibition was 10.1%.

In the case of `O=C(O)c1ccc(N=N/C(=N\Nc2ccc(C(=O)O)cc2)c2ccccc2)cc1`, the inhibition is 15.3%.

Consider `CC(=O)c1cccc(NC(=O)CN2C(=O)NC(C)(c3ccc4c(c3)OCCCO4)C2=O)c1` (stereo not drawn), for which the inhibition was 2.48%.

With `COc1ccccc1CNC(=O)Cn1cc([N+](=O)[O-])ccc1=O`, the inhibition is -14%.

Regarding `c1ccc(Nc2nc(-c3ccccn3)cs2)cc1`, the inhibition is 8.8%.

As for `Cc1cccc(Nc2nc(-c3cccs3)cs2)n1`, the inhibition was 8.74%.

Take `Cc1cccnc1Nc1nc(-c2ccccc2)cs1`: the inhibition was -4.02%.

For `Cc1cccnc1Nc1nc(-c2ccc(O)cc2)cs1`, the inhibition is 5.7%.

As for `CCCc1nnc(NC(=O)CCC(=O)N2CCN(CCOC(c3ccccc3)c3ccccc3)CC2)s1`, the inhibition is 0.42%.

As for `O=CNCC(=O)NC1CCCCCC1`, the inhibition is -2.65%.

Regarding `Cc1ccc(OCC(=O)N/N=C/c2cccnc2)cc1C`, the inhibition is -11%.

As to `O=C1NC(=O)C(CC(=O)N(c2ccccc2)C2(C(=O)NC3CCCC3)CCCCC2)N1` (stereo not drawn), the inhibition is -0.63%.

On to `CC(Oc1ccc(Cl)cc1Cl)C(=O)Nc1ccc(N2CCN(C)CC2)cc1` (stereo not drawn), for which the inhibition was 9.83%.

On to `Cc1ccc(S(=O)(=O)NCC(=O)N2CCN(c3ccccc3F)CC2)cc1`, for which the inhibition is 11.9%.

On to `Cc1ccc(S(=O)(=O)Nc2nc3ccccc3nc2N2CCN(c3ccccc3F)CC2)cc1`, for which the inhibition is -0.57%.

In the case of `CCN1CCN(C2=C(NS(=O)(=O)c3ccccc3)C(=O)c3ccccc3C2=O)CC1`, the inhibition was -3.88%.

Consider `CCOC(=O)N1CCN(C2=C(NS(=O)(=O)c3ccc(NC(C)=O)cc3)C(=O)c3ccccc3C2=O)CC1`, for which the inhibition was 12.4%.

Consider `CC(=O)Nc1ccc(S(=O)(=O)NC2=C(N3CCN(Cc4ccccc4)CC3)C(=O)c3ccccc3C2=O)cc1`, for which the inhibition was 12.6%.

With `Cc1ccc(S(=O)(=O)CC(=O)N2CCN(c3ccccc3F)CC2)cc1`, the inhibition was 2.84%.

Regarding `CCOC(=O)N1CCN(C2=C(NS(=O)(=O)c3ccccc3)C(=O)c3ccccc3C2=O)CC1`, the inhibition is 18.6%.

Regarding `CCN1CCN(C2=C(NS(=O)(=O)c3ccc(C)cc3)C(=O)c3ccccc3C2=O)CC1`, the inhibition is 10.6%.
